Test results reported in PubChem BioAssay AID361 (National Center for Advancing Translational Sciences (NCATS), 2006).
Hit rate of the full screen: of about 51,000 compounds, about 600 (1.2%) were called active. Another 2% or so got no clear call; they are omitted. Shown is part of a subset that was picked to be rich in actives. Values without a mark were called inactive. No stated cut-off is given here; in the data, active means potency below about 11 µM; inconclusive means mostly about 12 µM to 25 µM; inactive means weaker than that;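 the screen sought inhibitors and activators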.

The compounds below were run on pyruvate kinase (Bacillus stearothermophilus) (assay: Pyruvate Kinase). Conditions: purified pyruvate kinase, luminescence ATP production; ribose 5-phosphate activator present at AC10.
Method: Pyruvate kinase (partially purified from Bacillus stearothermophilus) was assayed for its ability to generate ATP from ADP using phosphoenolpyruvate (PEP) as a substrate. ATP generation was detected in a coupled reaction by luciferase-mediated luminescence, an ATP-dependent process. Pyruvate kinase substrates, PEP and ADP, were present in the assay at Km and […]-fold below Km respectively. The enzyme was assayed at an intermediate level of activity to screen for inhibitors and activators. In addition, ribose 5 phosphate, a positive modulator of pyruvate kinase, was included in the assay at AC10 in order to identify possible potentiators.
NCGC Assay Protocol Summary:
Three uL of substrate mix (final concentration, 50 mM imidazole pH 7.2, 50 mM KCl, 7 mM MgCl2, 2 mM PEP, 0.1 mM ADP, 0.7 nM ribose 5 phosphate, 0.01% Tween 20, 0.05% BSA) was dispensed into 1536 well plates. 23 nL of compound were delivered by a pin tool and 1 uL of enzyme mix (final concentration, 10 nM pyruvate kinase, 50 mM imidazole pH 7.2, 0.05% BSA) was added. After centrifugation at 1000 rpm for less than a minute, plates were incubated at room temperature for 2 hours. Three uL of detection and kinase stop mix (PKLight, Cambrex) was added, the plates centrifuged, and luminescence read by a ViewLux (Perkin Elmer) at 5 second exposure/plate. Data were normalized to the controls for AC100 stimulation (5 uM ribose 5 phosphate) and to AC100 inhibition (110 uM luteolin).
Potency means the concentration at half of the fitted maximal effect.

SMILES | Potency
COC(=O)c1ccccc1NC(=O)c1ccccc1NS(C)(=O)=O | > 57 µM
COc1ccccc1CNCc1cccs1 | > 57 µM
COc1ccc(CNC(=O)c2c(C)cc(=O)oc2C)cc1OC | > 25.6 µM
COc1ccc(OC)c2c(N)c(C#N)c(C(F)(F)C(F)(F)F)nc12 | > 25.6 µM
C=CCn1c(COc2ccccc2)nnc1SCC(=O)NCC(=O)OCC | > 57 µM
Cc1ccsc1C(=O)OCC(=O)c1cc(C)n(CC2CCCO2)c1C (stereo not drawn) | 0.617 µM (active)
C=CCn1c(=S)[nH]c2nc3c(cc2c1=O)COC(C)(C)C3 | > 25.6 µM
O=C(CSc1nnc(-c2cccs2)n1-c1ccccc1)N1CCN(C(=O)c2ccco2)CC1 | > 57 µM
Cc1cc(C)n(C(=O)c2ccc(C)c(S(=O)(=O)N3CCOCC3)c2)n1 | > 57 µM
N#Cc1nc(-c2ccc(OCc3ccccc3)cc2)oc1NCCCN1CCOCC1 | 1.88 µM (active)
CC(C)n1c(SCC(=O)Nc2ccccc2N2CCCCC2)nc2c1c(=O)n(C)c(=O)n2C | > 57 µM
C=CCc1cccc2cc(C(=O)N3CCN(C(=O)OCC)CC3)c(=O)oc12 | > 57 µM
Cn1c(=O)c2c(nc(N3CCCCCC3)n2CC(O)COc2ccc(Cl)cc2)n(C)c1=O (stereo not drawn) | > 57 µM
COC(=O)CCSc1nccn1Cc1ccccc1 | > 57 µM
CC1CCCCN1CC(=O)NCc1ccc2c(c1)OCO2 (stereo not drawn) | > 57 µM
CCOC(=O)C1CCN(c2ncnc3c2oc2ccc(Br)cc23)CC1 | 10.6 µM (active)
CCc1ccc2oc(-c3ccc(N)cc3)nc2c1 | 2.06 µM (active)
CCCC(=O)Nc1cccc(-c2cn3ccsc3n2)c1 | 49.6 µM
O=c1oc2cc(O)ccc2cc1-c1ccc(F)cc1 | > 57 µM
COc1ccc(OC)c(N=Cc2c(O)[nH]c3ccccc23)c1 | > 57 µM
O=C1Nc2c(Br)cc(Br)cc2C1(O)N1CCOCC1 (stereo not drawn) | 8.12 µM (active)
CC(C)OC(=O)C(C#N)c1nc2ccccc2nc1N1CCN(Cc2ccc3c(c2)OCO3)CC1 (stereo not drawn) | > 25.6 µM
Cc1c(C(=O)CN2CCOCC2)[nH]c2ccccc12 | > 57 µM
O=C(c1cccc2ccccc12)N1CCN(c2ccccc2F)CC1 | 26 µM

SMILES | Potency
COc1ccc2nc(N3CCCC(O)C3)c(C#N)cc2c1 (stereo not drawn) | 41.4 µM
CC(C)(C)NC(=O)NC(=O)COC(=O)Cn1c(C(F)(F)F)nc2ccccc21 | > 57 µM
CCN(CC)c1ccc2oc(=O)c(C)nc2c1 | > 57 µM
Cc1nn2c3cc(N4CCOCC4)ccc3nc2c2ccccc12 | 2.65 µM (active)
O=C(NCc1ccco1)c1ccc(CS(=O)(=O)Cc2ccc(F)cc2)o1 | > 57 µM
Clc1ccc(CSc2nnc([C@@H]3CCCN3)o2)cc1 | > 57 µM
CC(C)(C)NC(=O)C(c1ccco1)N(Cc1ccc2c(c1)OCO2)C(=O)Cn1nnc2ccccc21 (stereo not drawn) | > 57 µM
CC(NCCO)C(=O)C12CC3CC(CC(C3)C1)C2 (stereo not drawn) | > 57 µM
N#Cc1nc(COc2ccc(-c3ccccc3)cc2)oc1NCc1cccnc1 | > 57 µM
COc1ccc(CCN2C(=O)c3[nH]nc(-c4ccccc4O)c3C2c2ccc(C)cc2)cc1OC (stereo not drawn) | > 57 µM
N#Cc1c2c(c(N3CCN(CCO)CC3)n3c1nc1ccccc13)CCCC2 | > 57 µM
O=C(CC1Nc2ccccc2NC1=O)Nc1ccccc1 (stereo not drawn) | > 11.4 µM
COCC(C)n1c(SCc2ccc(C(=O)OC)o2)nc2ccccc2c1=O (stereo not drawn) | > 57 µM
CC(Oc1ccc(Cl)cc1)C(=O)Nc1ncccn1 (stereo not drawn) | > 57 µM
COC(=O)c1ccc(Oc2nc(NC(C)C)nc(SC)n2)cc1 | > 57 µM
COc1ccc(N(Cc2cc3cc(OC)ccc3[nH]c2=O)S(C)(=O)=O)cc1 | 7.73 µM (active)
COC(=O)c1sc(NC(=O)c2ccc(OC)cc2OC)nc1C | 0.093 µM (active)
CCOC(=O)c1sc2nc(CSCC(=O)OCc3ccc(C(=O)OC)o3)[nH]c(=O)c2c1C | > 57 µM
Cc1cc(C)c2c(c1)cc(C)c1nnc(SCC(=O)Nc3cc(C)on3)n12 | > 57 µM
Cc1nc(NCc2ccccc2)c(C(N)=O)c2c1COC(C)(C)C2 | > 25.6 µM
CN(C)c1nc(N)nc(CSc2nnnn2-c2cccc3ccccc23)n1 | 1.57 µM (active)
OCCCN1c2ccccc2Nc2nnc(-c3ccccc3)cc21 | 6.08 µM (active)
COC(=O)c1[nH]c2ccccc2c1NS(=O)(=O)c1ccc(OC)cc1OC | > 57 µM
CC(=O)c1cc2c(cc1N)OCO2 | > 57 µM
